{
  "source": "PubChem BioAssay AID2147",
  "about": "(National Center for Advancing Translational Sciences (NCATS), 2009)",
  "note": "Among all 230,000 compounds or so, about 3,600 (1.6%) were called active. Another 15% or so got no clear call; they are omitted. Calls follow the shape of the dose curve; as a rule, active = well fitted inhibition curve with a large enough effect (not every such curve was filed as active); inconclusive = small, poorly fitted or top-dose-only effect, or another doubt; inactive = no such curve, though single readings can be large or run the other way. The sample as a whole holds a higher share of actives than the screen did. Also: nearly all actives have a fitted effect of over 50% in size.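 For activity change, negative = inhibition in this document: 0% = wells with enzyme and -100% = buffer wells without enzyme.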 Potency is read from the fitted curve at half-maximal effect.",
  "data": [
    {"target": "Lysine-specific demethylase 4E (Homo sapiens) (UniProt B2RXH2)", "sequence (B2RXH2 1-337 limits assumed)": "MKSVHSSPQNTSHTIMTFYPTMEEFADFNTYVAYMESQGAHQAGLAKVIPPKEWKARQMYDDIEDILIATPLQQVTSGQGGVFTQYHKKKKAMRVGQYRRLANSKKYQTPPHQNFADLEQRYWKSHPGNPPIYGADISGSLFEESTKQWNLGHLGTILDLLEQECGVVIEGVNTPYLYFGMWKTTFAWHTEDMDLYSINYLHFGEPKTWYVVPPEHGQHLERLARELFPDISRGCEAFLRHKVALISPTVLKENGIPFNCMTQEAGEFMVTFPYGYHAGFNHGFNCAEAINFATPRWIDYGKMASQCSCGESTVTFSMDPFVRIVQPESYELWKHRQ", "assay": "qHTS Assay for Inhibitors of Human Jumonji Domain Containing 2E (JMJD2E)", "conditions": "JMJD2E catalytic domain, FDH-coupled NADH fluorescence (FDH is formaldehyde dehydrogenase); series mostly up to 57.1 µM; activity change, negative = inhibition: at the top concentration", "from_the_text": "Assay Provider: Structural Genomics Consortium [SGC] Screening Center PI: Austin, C.P. Screening Center: NIH Chemical Genomics Center [NCGC] The fine interplay among methylation states of several lysine residues on the tails of histone proteins is a major determinant of the transcriptional state of the associated DNA coding regions and is commonly referred to as the histone code. Histone lysine demethylases catalyze the removal of methyl groups from methylated lysine sidechains on histones H3 and H4, thus antagonizing the reactions catalyzed by histone lysine methyltransferases. […] In search for novel inhibitors of JMJD2E demethylase, a member of the largest set of histone demethylases belonging to the Fe(II) and 2-oxoglutarate oxygenase (2OG) superfamily, we performed a quantitative high-throughput screen (Inglese 2006) by using an assay which utilizes a trimethylated peptide substrate corresponding to a fragment of histone H3 (sequence ARKme3STGGK) with detection of the formaldehyde co-product in real time by a formaldehyde dehydrogenase (FDH) coupled reaction. FDH catalyzes oxidation of formaldehyde to formic acid with the concomitant reduction of the non-fluorescent beta-nicotinamide adenine dinucleotide hydrate (NAD+) cofactor to the fluorescent NADH co-product. References: Inglese, J., Auld, D., Jadhav, A., Johnson, R., Simeonov, A., Yasgar, A., Zheng, W. and Austin, C. Proc Natl Acad Sci USA 2006, 103, 11473-11478. N. R. Rose, S. S. Ng, J. Mecinovic, B. M. Lienard, S. H. Bello, Z. Sun, M. A. McDonough, U. Oppermann and C. J. Schofield, J Med Chem, 2008, 51, 7053-7056. Sakurai, M., Rose, N., Schultz, L., Quinn, A., Jadhav, A., Ng, S., Oppermann, U., Schofield, C.J. and Simeonov, A. Mol BioSystems 2009, in press. S. Michael, D. Auld, C. Klumpp, A. Jadhav, W. Zheng, N. Thorne, C. Austin, J. Inglese and A. Simeonov, Assay Drug Dev Technol, 2008, 6, 637-657.\nReagents and Controls: Ferrous ammonium sulfate, (+)-sodium L-ascorbate, beta-nicotinamide adenine dinucleotide hydrate (NAD+), Tween-20, formaldehyde dehydrogenase from P. putida (FDH), and disodium 2-oxoglutarate were from Sigma (St. Louis, MO). Black solid-bottom 384-well or 1,536-well assay plates were from Greiner Bio-One (Monroe, NC). Enzyme was supplied by Prof. Udo Oppermann, SGC-Oxford. The catalytic domain of human JMJD2E (residues 1-337) was produced as an N-terminally His6-tagged protein in E. coli, and purified by Ni-affinity chromatography and size-exclusion chromatography, and stored in HEPES 50 mM/ NaCl 500 mM pH 7.5, as reported in Rose 2008. The trimethylated histone peptide substrate ARK(me3)STGGK was synthesized and HPLC-purified by the Tufts University Core Facility (Boston, MA). Substrate solution (Sakurai 2009) contained 50 uM ARK(me3)STGGK, 0.00025 U/uL FDH, 50 uM 2-oxoglutarate, 250 uM NAD+, 1 mM ascorbate, and 10 uM ferrous ammonium sulfate. Controls and plate map: Buffer (150 mM HEPES pH 7.5 containing 0.01% Tween-20) in columns 3 and 4 as negative control (no enzyme) and 100 nM JMJD2E final concentration in columns 1,2, and 5-48. Assay Steps: Enzyme and buffer solutions (3 uL) were dispensed into a 1,536-well Greiner black solid-bottom assay plate. The library compounds (23 nL) were transferred using a Kalypsys pintool equipped with 1,536-pin array. The plate was incubated at room temperature (15 min), and then a 1 uL aliquot of substrate solution was added to initiate the reaction. The plate was transferred to ViewLux imager where an initial reading using standard UV optics (Ex 340 nm, Em 450 nm) was obtained. The plate was then removed from the reader, incubated for 30 minutes at room temperature, and returned to the reader for a second fluorescence reading. A fully automated robotic screening system (Kalypsys Inc, San diego, CA) was used to perform the above steps as described previously (Michael 2008). […]", "values": [
      {"smiles": "COc1cccc(CN2CCCC(C(=O)c3ccccc3SC)C2)c1O", "note": "(stereo not given)", "activity change, negative = inhibition": "-3.71% (inactive)"},
      {"smiles": "Fc1ccc(C2N3CCCN23)cc1", "note": "(stereo not given)", "activity change, negative = inhibition": "0.294% (inactive)"},
      {"smiles": "O=C(COC(=O)c1ccccc1)Nc1ccc(Cl)cc1C(=O)c1ccccc1", "activity change, negative = inhibition": "-4.54% (inactive)"},
      {"smiles": "COc1ccccc1N1CCN(C(CNC(=O)Oc2ccccc2)c2cccnc2)CC1", "note": "(stereo not given)", "activity change, negative = inhibition": "-7.04% (inactive)"},
      {"smiles": "CNC(=O)O/N=C(\\N)Cc1csc2ccc(Cl)cc12", "activity change, negative = inhibition": "-5.49% (inactive)"},
      {"smiles": "Cc1ccccc1N1C(=O)NC(=O)/C(=C\\c2cc(C)n(C)c2C)C1=O", "activity change, negative = inhibition": "0.783% (inactive)"},
      {"smiles": "CC[C@H]1CN2CCc3cc(OC)c(OC)cc3[C@@H]2C[C@@H]1C[C@H]1NCCc2cc(OC)c(OC)cc21", "activity change, negative = inhibition": "-0.966% (inactive)"},
      {"smiles": "CN(C)CC1CCCCC1OC(=O)c1ccc(Cl)c(Cl)c1", "note": "(stereo not given)", "activity change, negative = inhibition": "8.43% (inactive)"},
      {"smiles": "CC1=C(C(=O)Nc2ccccc2)S(=O)(=O)CCO1", "activity change, negative = inhibition": "1.07% (inactive)"},
      {"smiles": "c1cncc(CNC2=NCCC2)c1", "activity change, negative = inhibition": "8.62% (inactive)"},
      {"smiles": "CCCCC/C=C\\C/C=C\\C/C=C\\C=C\\[C@H](CCCC(=O)O)OO", "activity change, negative = inhibition": "1.94% (inactive)"},
      {"smiles": "Cc1cccc(OP(=O)(Oc2cccc(C)c2)OC(c2ccccc2)C(F)(F)F)c1", "note": "(stereo not given)", "activity change, negative = inhibition": "0.176% (inactive)"},
      {"smiles": "C[N+]12CN3CN(CN(C3)C1)C2", "activity change, negative = inhibition": "37.3% (inactive)"},
      {"smiles": "N#Cc1c(Cl)c(Cl)c(Cl)c(C#N)c1Cl", "activity change, negative = inhibition": "0.206% (inactive)"},
      {"smiles": "CN(C)C1C(=O)C(C(N)=O)=C(O)[C@@]2(O)C(=O)C3=C(O)c4c(O)cccc4[C@@](C)(O)C3C[C@@H]12", "note": "(stereo not given in full)", "Potency": "10 µM (active)"},
      {"smiles": "C[C@H]1CC[C@@]2(NC1)O[C@@H]1C[C@H]3[C@@H]4CC=C5C[C@@H](O)CC[C@]5(C)[C@@H]4CC[C@]3(C)[C@@H]1[C@@H]2C", "activity change, negative = inhibition": "10.5% [at 25.5 µM] (inactive)"},
      {"smiles": "COC1=C[C@]23CCCN2CCc2cc4c(cc2[C@@H]3[C@@H]1O)OCO4", "activity change, negative = inhibition": "-14.3% (inactive)"},
      {"smiles": "CC/C(=N\\NC(=O)c1ccccc1O)c1c(O)n(Cc2ccccc2)c(=O)[nH]c1=O", "Potency": "25.1 µM (active)"},
      {"smiles": "CC1CCCCN1Cc1cccnc1", "note": "(stereo not given)", "Potency": "20 µM (active)"},
      {"smiles": "O=c1oc2ccccc2c(O)c1C(c1ccccc1O)c1c(O)c2ccccc2oc1=O", "activity change, negative = inhibition": "1.84% (inactive)"},
      {"smiles": "CNC(C)[C@@H](O)c1ccccc1", "note": "(stereo not given in full)", "activity change, negative = inhibition": "-1.97% (inactive)"},
      {"smiles": "C[C@]12CC[C@@H]3C(=CCc4cc(O)ccc43)[C@@H]1CCC2=O", "activity change, negative = inhibition": "-28.2% [at 25.5 µM] (inactive)"},
      {"smiles": "O=C(OCC1O[C@@H](OC(=O)c2cc(O)c(O)c(O)c2)[C@@H](OC(=O)c2cc(O)c(O)c(O)c2)[C@@H](OC(=O)c2cc(O)c(O)c(O)c2)[C@@H]1OC(=O)c1cc(O)c(O)c(O)c1)c1cc(O)c(O)c(O)c1", "note": "(stereo not given in full)", "Potency": "3.16 µM (active)"},
      {"smiles": "Cc1ccc(N2C(=O)NC(=O)C(CCc3ccncc3)(Cc3cccc(Cl)c3Cl)C2=O)cc1", "note": "(stereo not given)", "activity change, negative = inhibition": "-0.357% (inactive)"},
      {"smiles": "Cc1cccc(N2C(=O)NC(=O)/C(=C\\c3cnn(-c4ccccc4)c3)C2=O)c1", "activity change, negative = inhibition": "-6.79% (inactive)"},
      {"smiles": "CCC(=NCCc1ccccc1)c1c(O)n(C2CCCCC2)c(=O)[nH]c1=O", "activity change, negative = inhibition": "-3.74% (inactive)"},
      {"smiles": "COc1cccc(N2C(=O)NC(=O)/C(=C\\c3ccc([N+](=O)[O-])s3)C2=O)c1", "Potency": "17.8 µM (active)"},
      {"smiles": "O=c1[nH]c(=O)n(Cc2ccccc2)c(O)c1/C=N/Nc1c(F)c(F)c(F)c(F)c1F", "activity change, negative = inhibition": "-5.77% (inactive)"},
      {"smiles": "CC1=C2C(=O)C3C(CC=C4CC(OC5OC(O)C(O)C(O)C5CO)CCC43C)C2CCC12OC1CC(C)CNC1C2C", "note": "(stereo not given)", "activity change, negative = inhibition": "-0.741% (inactive)"},
      {"smiles": "O=C(Cn1c(=O)n(CC2CS2)c2ccccc21)N1CCCCC1", "note": "(stereo not given)", "activity change, negative = inhibition": "14.5% (inactive)"},
      {"smiles": "C/C(=C\\C=C/[C@@H](C)C(=O)O)[C@H]1CN[C@H](C(=O)O)[C@@H]1CC(=O)O", "Potency": "12.6 µM (active)"},
      {"smiles": "CNCC[C@H](Oc1ccc(C(F)(F)F)cc1)c1ccccc1", "Potency": "inactive"},
      {"smiles": "CC(=O)c1c(O)c(C)c(O)c(Cc2c(O)c3c(c(C(=O)/C=C\\c4ccccc4)c2O)OC(C)(C)C=C3)c1O", "Potency": "20 µM (active)"},
      {"smiles": "CCOC(=O)C1SC2(C(F)(F)C(F)F)CC1(O)c1c(c(OC)c3occc3c1OC)O2", "note": "(stereo not given)", "activity change, negative = inhibition": "4.78% (inactive)"},
      {"smiles": "COc1ccc(C(=O)CC2C(=O)N(C)C(=O)N(C)C2=O)cc1", "activity change, negative = inhibition": "6.67% (inactive)"}
    ]}
  ]
}
